Test results: PubChem BioAssay (NCATS)
Activity calls are given as the source filed them. Entries that show only a call come without a potency. Calls come from the whole dose curve; as a rule, active = well fitted inhibition curve with a large enough effect; inconclusive = small, poorly fitted or top-dose-only effect; inactive = no such curve, though single readings can be large or run the other way.

Experiment: qHTS assay for measurement of the activity of small molecule inhibitors on Zika virus induced Caspase-3 activity in human astrocytoma cells (AID 1224859)
Settings: SNB-19 ZIKV-induced caspase-3/7, luminescence, 6 h; series mostly up to 45.7 µM
Excerpt: National Center for Advancing Translational Sciences [NCATS]
Johns Hopkins University School of Medicine
Increase in the Caspase-3 activity indicates an activation of apoptosis cell death pathway caused by Zika virus infection in certain types of neuronal cells including human neural progenitor cells (hNPCs), astrocytes, and astrocytoma cell line (SNB-19). This cell-based caspase-3 activity assay measures the increased caspase-3 activity in the astrocytoma cell line (SNB-19) after a 6-hour Zika virus infection with a luminescence readout. A decrease in the luminescence signal in this assay by small molecule treatment indicates an inhibitory effect of that small molecule on the Zika virus induced caspase-3 activity that may correlate with its effect on reduction of Zika virus caused cell death.
The medium for SNB-19 cells is composed of RPMI 1640 (ATCC, Cat.# 30-2001), 10% fetal bovine serum (FBS) (GE healthcare Life Sciences, Cat.# SH30071.03), and 1% Pen/Strep (Gibco, Cat.# 15140-122). A Caspase-Glo 3/7 assay kit (catalog number G8092; Promega, Madison, WI) was used to detect caspase-3 activity induced by Zika virus infection in human cells. The reagent mixture was reconstituted as described in the protocol from the manufacturer. Polystyrene tissue culture treated and PDL coated white plates were obtained from Greiner Bio-One (Monroe, NC). Cells were seeded in 384- or 1536-well assay plates and cultured at 37 C with 5% CO2 for 16 to 20 hours. The typical cell seeding density in the 1536-well plate assay is 250 cells/well in 3ul medium for SNB-19 cells in tissue culture treated plates. Compounds were added to cells and incubated for one hour before addition of ZIKV solution to cells (2 FFU/cell). After incubation at 37 C with 5% CO2 for 6 hours, the reagent mixture of Caspase-Glo 3/7 assay kit was added to each well, followed by incubation at room temperature for 30 minutes. The luminescence intensity of the assay plates was measured using a ViewLux plate reader (PerkinElmer). Data were normalized by using the cell-containing wells without ZIKV as a negative control (0% induction of caspase 3/7 activity) and wells containing ZIKV infected cells (Caspase-3 activity induced) as a positive control (100% induction of caspase 3 activity). The percentage inhibitions of the increased Caspase-3 activity by small molecule inhibitors were then calculated.
In the case of CCn1cc(-c2ccnc3[nH]c(-c4cccc(CN(C)C)c4)cc23)c(-c2ccc(NC(=O)N(C)C)cc2)n1, the Potency is reported as “inactive”.
For COCCOc1ccc2c(c1)ncn2-c1ccc2cccc(N3CCC(N)CC3)c2n1, the Potency was “inactive”.
For CN(c1ncccc1CNc1nc(Nc2ccc3c(c2)CC(=O)N3)ncc1C(F)(F)F)S(C)(=O)=O, the Potency was “inactive”.
In the case of CS(=O)(=O)c1ccc(-c2cnc(N)c(C(=O)Nc3ccccc3)n2)cc1, the Potency is reported as “inactive”.
In the case of CNC(=O)c1c(F)cccc1Nc1nc(Nc2cc3c(cc2OC)CCN3C(=O)CN(C)C)nc2[nH]ccc12, the Potency is reported as “inactive”.
For COC(=O)[C@]12CCC(C)(C)C[C@@H]1[C@@H]1C(=O)C=C3[C@@]4(C)C=C(C#N)C(=O)C(C)(C)[C@@H]4CC[C@@]3(C)[C@]1(C)CC2, the Potency was “inactive”.
With CCN(CC)CCCCNc1ncc2cc(-c3cc(OC)cc(OC)c3)c(NC(=O)NC(C)(C)C)nc2n1 the Potency was “inactive”.
With CC(C)(C)c1cc(NC(=O)Nc2ccc(-c3cn4c(n3)sc3cc(OCCN5CCOCC5)ccc34)cc2)no1 the Potency was “inactive”.
With c1nc2nc(Nc3ccc(N4CCOCC4)cc3)nc(NC3CCCCC3)c2[nH]1 the Potency was “inactive”.
In the case of C[C@@H](Oc1cc(-c2cnn(C3CCNCC3)c2)cnc1N)c1c(Cl)ccc(F)c1Cl, the Potency is reported as “inactive”.
For Nc1ncnc2c1c(-c1cnc3[nH]ccc3c1)nn2C1CCCC1, the Potency was “inactive”.
In the case of CN1CCN(c2ccc3nc(-c4c(N)c5c(F)cccc5[nH]c4=O)[nH]c3c2)CC1, the Potency is reported as “inactive”.
In the case of NC(=O)Nc1cc(-c2cccc(F)c2)sc1C(=O)N[C@H]1CCCNC1, the Potency is reported as “inactive”.
In the case of Cc1nc2ccc(CN(C)c3ccc(C(=O)N[C@@H](CCC(=O)O)C(=O)O)s3)cc2c(=O)[nH]1, the Potency is reported as “inactive”.
With CC=C1NC(=O)[C@H]2CSSCCC=C[C@H](CC(=O)N[C@H](C(C)C)C(=O)N2)OC(=O)[C@H](C(C)C)NC1=O the Potency was “inactive”.
For CCOC(=O)C1=C(C)NC2=C(C(=O)CC(C)(C)C2)C1c1ccc(-c2ccccc2)cc1 (stereo not given), the Potency was “inactive”.
With C1Cc2[nH]nc(-c3nn[nH]n3)c2C1 the Potency was “inactive”.
With CC(=O)Nc1sc2c(c1-c1nc3ccccc3s1)CNC2 the Potency was “inactive”.
With Cc1cc(Nc2cc(N3CCN(C)CC3)nc(Sc3ccc(NC(=O)C4CC4)cc3)n2)n[nH]1 the Potency was “inactive”.
In the case of Cc1cc(N2CCOCC2)cc2[nH]c(-c3c(NC[C@@H](O)c4cccc(Cl)c4)cc[nH]c3=O)nc12, the Potency is reported as “inactive”.
With COc1ccc(CC2c3cc(OC)c(OC)cc3CC[N+]2(C)CCC(=O)OCCCCCOC(=O)CC[N+]2(C)CCc3cc(OC)c(OC)cc3C2Cc2ccc(OC)c(OC)c2)cc1OC (stereo not given) the activity change, negative = inhibition was 7.2% [at 9.06 µM] (inactive).
For CC(C)(O)c1cc2nc(-c3cnc(N)nc3)nc(N3CCOCC3)c2s1, the Potency was “inactive”.
In the case of CC(C)c1nn(-c2c(Cl)cccc2Cl)c2nc(Cc3ccc(OCCO)cc3)[nH]c(=O)c12, the Potency is reported as “inactive”.
With COc1cc(C(=O)N2CCC(N3CCN(C)CC3)CC2)ccc1Nc1ncc2c(n1)N(C)c1ccccc1C(=O)N2C the Potency was “inactive”.
With CCc1c2c(nc3ccc(O)cc13)-c1cc3c(c(=O)n1C2)COC(=O)[C@]3(O)CC the Potency was “inactive”.
In the case of COc1ccc(-n2nc(C(N)=O)c3c2C(=O)N(c2ccc(N4CCCCC4=O)cc2)CC3)cc1, the Potency is reported as “inactive”.
In the case of C=C1C(=CC=C2CCC[C@]3(C)[C@@H]([C@H](C)C=C[C@H](C)C(C)C)CC[C@@H]23)C[C@@H](O)C[C@@H]1O, the Potency is reported as “inactive”.
For COc1ccc2c(c1)CC[C@@H](CN(C)CC(=O)O)[C@H]2c1ccccc1, the Potency was “inactive”.
For CC(C)c1cnn2c(NCc3ccccc3)cc(N[C@@H](CO)[C@H](O)CO)nc12, the Potency was “inactive”.
For O=C(NCCCNc1nc(Nc2cccc(NC(=O)N3CCCC3)c2)ncc1I)c1cccs1, the Potency was “inactive”.
In the case of CC1(C)CCC(c2ccc(Cl)cc2)=C(CN2CCN(c3ccc(C(=O)NS(=O)(=O)c4ccc(N[C@H](CCN5CCOCC5)CSc5ccccc5)c(S(=O)(=O)C(F)(F)F)c4)cc3)CC2)C1, the Potency is reported as “inactive”.
In the case of O=C(C=Cc1cccnc1)NCCCCC1CCN(C(=O)c2ccccc2)CC1, the Potency is reported as “inactive”.
For CC(C)(C)c1cnc(CSc2cnc(NC(=O)C3CCNCC3)s2)o1, the Potency was “inactive”.
In the case of Cc1cccc(C=NNc2cc(N3CCOCC3)nc(OCCc3ccccn3)n2)c1, the Potency is reported as “inactive”.
With Clc1cccc(-n2nnnc2NCc2ccccc2Oc2ccccn2)c1Cl the Potency was “inactive”.
For O=C1CCC[C@@H]2[C@H]3CCC[N+]4([O-])CCC[C@@H](CN12)[C@@H]34 (stereo not given in full), the Potency was “inactive”.
With CC1=C(CO)C(=O)O[C@@H]([C@@H](C)[C@H]2CC[C@H]3[C@@H]4C[C@H]5O[C@]56[C@@H](O)C=CC(=O)[C@]6(C)[C@@H]4CC[C@]23C)C1 the Potency was “inactive”.
In the case of C=CCn1c(=O)c2cnc(Nc3ccc(N4CCN(C)CC4)cc3)nc2n1-c1cccc(C(C)(C)O)n1, the Potency is reported as “inactive”.
With COc1cc(C(=O)NS(=O)(=O)c2ccccc2C)ccc1Cc1cn(C)c2ccc(NC(=O)OC3CCCC3)cc12 the Potency was “inactive”.
With COc1cc(OC2CCN(C)CC2)ccc1Nc1ncc2c(n1)n(C1CCCC1)c(=O)n2C the Potency was “inactive”.
